# Measured values published in PubChem BioAssay (EPA / NIEHS).
# Calls of active or inactive are those of the source. How the source made its calls: active means hit-call score of the fitted dose curve at least 0.9, where 1 is the maximum; inactive means score below 0.9.
# How the values were obtained:
# Settings in all cases: mRNA level, 48 h; actives raise or lower the signal
# [1] = read-out: Pro-epidermal growth factor (Homo sapiens) (UniProt P01133); test: LTEA_HepaRG_EGF: Life Technologies and Expression Analysis (LTEA) Assay for Epidermal growth factor (EGF) using HepaRG (AID 2283489)
# Summary of the method: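 EGF expression changes in human HepaRG cells are scored by bidirectional fitting relative to 0.5% DMSO controls. Chemicals are tested at eight half-log concentrations up to 100 uM for 48 h in serum-free induction medium.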
# [2] = read-out: Early growth response protein 1 (EGR1) transcription factor, EGR1 (gene 1958); test: LTEA_HepaRG_EGR1: Life Technologies and Expression Analysis (LTEA) Assay for Early growth response protein 1 (EGR1) transcription factor using HepaRG (AID 2283490)
# Summary of the method: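 EGR1 transcript levels quantified by qRT-PCR (Fluidigm arrays) against three housekeeping genes after 48 h chemical exposure of HepaRG cells. Eight-point half-log series topping at 100 uM, 0.5% DMSO vehicle, analyzed for gain or loss.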
# [3] = read-out: Ezrin (EZR), EZR (gene 7430); test: LTEA_HepaRG_EZR: Life Technologies and Expression Analysis (LTEA) Assay for Ezrin (EZR) using HepaRG (AID 2283491)
# Summary of the method: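 Differentiated human HepaRG cells, 48 h after plating, were exposed in serum-free induction medium for 48 hours to eight half-log concentrations up to 100 uM in 0.5% DMSO. EZR mRNA was measured by TaqMan qRT-PCR, normalized to ACTB, GAPDH and POLR2A, and fitted bidirectionally against DMSO.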
# [4] = read-out: Cytochrome P450 3A7 (Homo sapiens) (UniProt P24462); test: LTEA_HepaRG_CYP3A7: Life Technologies and Expression Analysis (LTEA) Assay for CYP3A7 using HepaRG (AID 2283492)
# Summary of the method: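 Cells were thawed, plated, cultured 48 h, then treated for a further 48 h with chemicals (eight-point half-log series from 100 uM, 0.5% DMSO). RNA was isolated and CYP3A7 expression quantified by qRT-PCR normalised to ACTB, GAPDH and POLR2A.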
# [5] = read-out: CYP3A5 (gene 1577); test: LTEA_HepaRG_CYP3A5: Life Technologies and Expression Analysis (LTEA) Assay for CYP3A5 using HepaRG (AID 2283493)
# Summary of the method: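 Human HepaRG hepatic cells receive 48 h chemical treatment at eight concentrations (half-log steps from 100 uM) in 0.5% DMSO. Expression of CYP3A5 is quantified by Fluidigm qRT-PCR and normalized to three reference genes.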
# [6] = read-out: Fatty Acid-Binding Protein 1 (FABP1), FABP1 (gene 2168); test: LTEA_HepaRG_FABP1: Life Technologies and Expression Analysis (LTEA) Assay for Fatty Acid-Binding Protein 1 (FABP1) using HepaRG (AID 2283494)
# Summary of the method: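 FABP1 expression by TaqMan qRT-PCR, normalised to three housekeeping genes, in HepaRG cells after 48 h chemical treatment. Eight-point half-log series topping at 100 uM in 0.5% DMSO, duplicates; gain or loss fitted relative to vehicle.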
# [7] = read-out: Cytochrome P450 7A1 (Homo sapiens) (UniProt P22680); test: LTEA_HepaRG_CYP7A1: Life Technologies and Expression Analysis (LTEA) Assay for Cytochrome P450 7A1 (CYP7A1) using HepaRG (AID 2283496)
# Summary of the method: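 HepaRG, 48 h exposure, 8-pt half-log series from 100 uM, 0.5% DMSO vehicle, duplicates. Readout: TaqMan qRT-PCR mRNA vs three housekeeping genes; bidirectional curve fit against DMSO baseline.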
# [8] = read-out: Glutathione S-Transferase (GSTA2), GSTA2 (gene 2939); test: LTEA_HepaRG_GSTA2: Life Technologies and Expression Analysis (LTEA) Assay for Glutathione S-Transferase (GSTA2) using HepaRG (AID 2283497)
# Summary of the method: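 GSTA2 transcript levels came from Fluidigm TaqMan qRT-PCR normalized to three housekeeping genes, fitted in both directions against DMSO. HepaRG cultures received chemicals for 48 h in serum-free induction medium (0.5% DMSO), 8 half-log concentrations up to 100 uM, duplicate.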
# [9] = read-out: growth arrest and DNA damage 45 (GADD45G), GADD45G (gene 10912); test: LTEA_HepaRG_GADD45G: Life Technologies and Expression Analysis (LTEA) Assay for growth arrest and DNA damage 45 (GADD45G) using HepaRG (AID 2283499)
# Summary of the method: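 Human hepatic HepaRG line treated 48 h with chemicals (eight concentrations, half-log steps from 100 uM); transcript induction or repression of GADD45G scored by qRT-PCR versus DMSO vehicle.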
# [10] = read-out: Heat shock 70 kDa protein 1 (HSPA1A), gene 3303; test: LTEA_HepaRG_HSPA1A: Life Technologies and Expression Analysis (LTEA) Assay for Heat shock 70 kDa protein 1 (HSPA1A) using HepaRG (AID 2283502)
# Summary of the method: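 Cells were plated and cultured for 48 h, then switched to serum-free induction medium. Chemicals were added at eight half-log concentrations up to 100 uM for 48 h. RNA was then isolated and HSPA1A measured by qRT-PCR with bidirectional curve fitting against DMSO.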
# [11] = read-out: Hypoxia-inducible factor 1-alpha (Homo sapiens) (UniProt Q16665); test: LTEA_HepaRG_HIF1A: Life Technologies and Expression Analysis (LTEA) Assay for Hypoxia-inducible factor 1 (HIF1A) Trancription factor using HepaRG (AID 2283503)
# Summary of the method: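 HIF1A transcript level read by qRT-PCR (ACTB, GAPDH, POLR2A normalization) after 48 h chemical exposure of HepaRG cultures. Eight half-log concentrations, top 100 uM, 0.5% DMSO vehicle, duplicates; bidirectional curve fit against DMSO baseline.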
# [12] = read-out: 3-Hydroxy-3-Methylglutaryl-CoA Synthase 2 (HMGCS2), HMGCS2 (gene 3158); test: LTEA_HepaRG_HMGCS2: Life Technologies and Expression Analysis (LTEA) Assay for 3-Hydroxy-3-Methylglutaryl-CoA Synthase 2 (HMGCS2) using HepaRG (AID 2283504)
# Summary of the method: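 Expression of HMGCS2 in human HepaRG liver cells is measured by qRT-PCR 48 h after dosing (highest 100 uM, half-log series, 0.5% DMSO). Values come from bidirectional concentration-response fitting with DMSO as baseline.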
# [13] = read-out: HGF (gene 3082); test: LTEA_HepaRG_HGF: Life Technologies and Expression Analysis (LTEA) Assay for Hepatocyte Growth Facto (HGF) using HepaRG (AID 2283505)
# Summary of the method: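 Gain or loss of HGF mRNA in human HepaRG liver cells after 48 h chemical exposure; eight concentrations up to 100 uM with 0.5% DMSO vehicle, quantified by TaqMan qRT-PCR.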
# [14] = read-out: Insulin Like Growth Factor 1 (IGF1), IGF1 (gene 3479); test: LTEA_HepaRG_IGF1: Life Technologies and Expression Analysis (LTEA) Assay for Insulin Like Growth Factor 1 (IGF1) using HepaRG (AID 2283506)
# Summary of the method: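 Cells are thawed, plated and cultured 48 h, then exposed in duplicate to chemical (highest 100 uM, half-log steps, 0.5% DMSO) for another 48 h. Total RNA is analysed by Fluidigm qRT-PCR for IGF1 expression relative to vehicle.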
# [15] = read-out: Intercellular Adhesion Molecule 1 (ICAM1), ICAM1 (gene 3383); test: LTEA_HepaRG_ICAM1: Life Technologies and Expression Analysis (LTEA) Assay for Intercellular Adhesion Molecule 1 (ICAM1) using HepaRG (AID 2283507)
# Summary of the method: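 Gain or loss of transcript in HepaRG hepatic cells is quantified by qRT-PCR after 48 h chemical exposure (up to 100 uM, half-log steps), with DMSO as baseline.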
# [16] = read-out: Insulin-like growth factor-binding protein 1 (IGFBP1), IGFBP1 (gene 3484); test: LTEA_HepaRG_IGFBP1: Life Technologies and Expression Analysis (LTEA) Assay for Insulin-like growth factor-binding protein 1 (IGFBP1) using HepaRG (AID 2283508)
# Summary of the method: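 mRNA induction or loss was quantified by qRT-PCR after 48 h chemical exposure of human HepaRG cells, with 0.5% DMSO as vehicle and baseline. Concentration-response over eight points up to 100 uM.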
# [17] = read-out: Glutamate-cysteine ligase regulatory (GCLM), GCLM (gene 2730); test: LTEA_HepaRG_GCLM: Life Technologies and Expression Analysis (LTEA) Assay for Glutamate-cysteine ligase regulatory (GCLM) using HepaRG (AID 2283500)
# Summary of the method: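 Endpoint is GCLM transcript level by qRT-PCR, normalized to three housekeeping genes, after 48 h chemical exposure of human HepaRG cells (0.5% DMSO vehicle, top 100 uM, half-log dilutions). Fitting was bidirectional relative to DMSO.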
# [18] = read-out: Glutathione S-transferase M3 (GSTM3), GSTM3 (gene 2947); test: LTEA_HepaRG_GSTM3: Life Technologies and Expression Analysis (LTEA) Assay for Glutathione S-transferase M3 (GSTM3) using HepaRG (AID 2283501)
# Summary of the method: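 Changes in GSTM3 expression, an oxidative-stress marker, were scored by bidirectional curve fitting against 0.5% DMSO vehicle. Human HepaRG cultures received chemicals for 48 h in duplicate, highest concentration 100 uM with half-log dilutions.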
# Sequence of Cytochrome P450 3A7 (Homo sapiens) (P24462 whole entry, looked up): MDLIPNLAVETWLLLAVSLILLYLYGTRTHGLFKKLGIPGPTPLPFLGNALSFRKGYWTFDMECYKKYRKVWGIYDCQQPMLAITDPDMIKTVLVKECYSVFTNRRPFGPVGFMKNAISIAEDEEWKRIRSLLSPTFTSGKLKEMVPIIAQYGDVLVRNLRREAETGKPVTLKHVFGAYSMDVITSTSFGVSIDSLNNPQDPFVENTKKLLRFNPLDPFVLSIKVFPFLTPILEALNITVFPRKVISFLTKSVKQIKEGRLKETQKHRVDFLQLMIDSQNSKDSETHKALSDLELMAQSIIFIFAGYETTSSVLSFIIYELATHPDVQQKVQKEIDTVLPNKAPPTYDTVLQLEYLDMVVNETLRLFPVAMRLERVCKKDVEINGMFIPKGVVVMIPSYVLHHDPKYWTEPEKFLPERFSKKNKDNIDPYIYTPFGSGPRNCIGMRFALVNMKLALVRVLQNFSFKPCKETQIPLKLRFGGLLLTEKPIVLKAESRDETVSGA
# Sequence of Hypoxia-inducible factor 1-alpha (Homo sapiens) (Q16665 whole entry, looked up): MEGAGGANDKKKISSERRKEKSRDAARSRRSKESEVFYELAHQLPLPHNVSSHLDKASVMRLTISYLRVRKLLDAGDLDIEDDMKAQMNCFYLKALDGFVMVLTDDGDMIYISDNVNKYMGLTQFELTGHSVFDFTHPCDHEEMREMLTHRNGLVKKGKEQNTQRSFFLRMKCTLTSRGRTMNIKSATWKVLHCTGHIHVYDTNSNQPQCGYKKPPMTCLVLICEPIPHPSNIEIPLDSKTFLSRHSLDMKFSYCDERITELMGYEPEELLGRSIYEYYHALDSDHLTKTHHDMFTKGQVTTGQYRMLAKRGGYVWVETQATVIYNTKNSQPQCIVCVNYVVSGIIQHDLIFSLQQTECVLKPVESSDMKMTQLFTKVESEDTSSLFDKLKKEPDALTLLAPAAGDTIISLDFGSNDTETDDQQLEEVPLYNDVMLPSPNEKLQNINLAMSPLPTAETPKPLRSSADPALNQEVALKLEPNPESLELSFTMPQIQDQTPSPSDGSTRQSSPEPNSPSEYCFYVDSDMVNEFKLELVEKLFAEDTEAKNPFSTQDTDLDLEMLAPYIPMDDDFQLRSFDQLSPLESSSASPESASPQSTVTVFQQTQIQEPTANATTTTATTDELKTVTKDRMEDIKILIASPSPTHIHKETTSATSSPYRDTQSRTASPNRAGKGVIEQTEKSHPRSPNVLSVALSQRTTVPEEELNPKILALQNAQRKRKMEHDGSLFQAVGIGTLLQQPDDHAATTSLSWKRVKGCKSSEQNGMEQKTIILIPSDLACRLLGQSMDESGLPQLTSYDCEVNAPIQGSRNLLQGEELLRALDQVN
smiles,measurement,setting,value
N#CN=C1SCCN1Cc1ccc(Cl)nc1,outcome,[1],inactive
same,outcome,[2],inactive
same,outcome,[3],inactive
same,outcome,[4],inactive
same,outcome,[5],inactive
same,outcome,[6],inactive
same,outcome,[7],inactive
same,outcome,[8],inactive
same,outcome,[9],inactive
same,outcome,[10],inactive
same,outcome,[11],inactive
same,outcome,[12],inactive
same,outcome,[13],inactive
same,outcome,[14],inactive
same,outcome,[15],inactive
same,outcome,[16],inactive
CO/N=C(/C1=NOCCO1)c1ccccc1Oc1ncnc(Oc2ccccc2Cl)c1F,outcome,[1],inactive
same,AC50,[2],12.7 µM (active)
same,AC50,[3],0.973 µM (active)
same,AC50,[4],12.4 µM (active)
same,AC50,[5],23.3 µM (active)
same,AC50,[6],19.8 µM (active)
same,AC50,[7],24 µM (active)
same,AC50,[8],28.4 µM (active)
same,AC50,[9],18.4 µM (active)
same,AC50,[17],19.5 µM (active)
same,outcome,[18],inactive
same,outcome,[10],inactive
same,outcome,[11],inactive
same,AC50,[12],21.9 µM (active)
same,outcome,[13],inactive
same,AC50,[14],10.6 µM (active)
same,AC50,[15],29.4 µM (active)
same,AC50,[16],20.3 µM (active)
Cc1cc(C)nc(Nc2ccccc2)n1,outcome,[1],inactive
same,outcome,[2],inactive
same,outcome,[3],inactive
same,outcome,[4],inactive
same,outcome,[5],inactive
same,outcome,[6],inactive
same,AC50,[7],3.4 µM (active)
same,outcome,[8],inactive
same,outcome,[9],inactive
same,outcome,[10],inactive
same,outcome,[11],inactive
same,outcome,[12],inactive
same,outcome,[13],inactive
same,outcome,[14],inactive
same,outcome,[15],inactive
same,outcome,[16],inactive
CC(C)N1C(=O)N(c2ccccc2)CSC1=NC(C)(C)C,outcome,[1],inactive
same,outcome,[2],inactive
same,AC50,[3],50 µM (active)
same,outcome,[4],inactive
same,outcome,[5],inactive
same,AC50,[6],44.8 µM (active)
same,AC50,[7],70.4 µM (active)
same,AC50,[8],82.3 µM (active)
same,AC50,[9],76.1 µM (active)
same,outcome,[18],inactive
same,outcome,[10],inactive
same,outcome,[11],inactive
same,AC50,[12],75.5 µM (active)
same,outcome,[13],inactive
same,AC50,[14],59.9 µM (active)
same,AC50,[15],74.6 µM (active)
same,AC50,[16],89.1 µM (active)
